This note sets out measurements from PubChem BioAssay (NCI).

About 83,000 compounds went through this panel and 20% of them were active in at least one assay; those are over-represented in the sample as a whole.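 Compound tested at a single concentration for 48 hours in 96-well plates; a percent growth value below 10 was scored as active.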 A number with no mark means an inactive call. Activity calls are given as the source filed them.

What all share (test): NCI-60 one-dose screen, 48 h (100 = growth as untreated, 0 = no growth, -100 = all killed)
Common to all, as to conditions: 10 µM unless noted

For assay [1], the system named is RPMI-8226 leukemia.
The test system of assay [2] is OVCAR-8 ovarian.
Assay [3] concerns OVCAR-5 ovarian.
For assay [4], the system named is OVCAR-4 ovarian.
Assay [5] concerns SK-OV-3 ovarian.
The subject of assay [6] is IGROV1 ovarian.
The subject of assay [7] is OVCAR-3 ovarian.
The subject of assay [8] is HS 578T breast.
In assay [9] the test system is NCI/ADR-RES ovarian.
For assay [10], the system named is T-47D breast.

For `COc1ccc(C2c3ccc4ccccc4c3Oc3ncn(CCCn4ccnc4)c(=N)c32)cc1OC` (stereo not given), the growth in [1] is 36.1%; in assay [2], 67.8%; in [3], 67.5%; in [4], 58.9%; in assay [5] it was 76.1%; in [6] it was 72.8%. Moreover, the growth in assay [7] is 61.3%; in [8], 83.9%; in [9], 67.8%; in assay [10], 72.4%.

Consider `O=c1oc2ccc(F)cc2c(=O)n1-c1ccc(Cl)cc1F`, for which the growth was -23.1% (active) in assay [1]; 9.27% (active) in [2]; 17.6% in assay [3]; 13.3% in assay [4]; -11.5% (active) in [5]; 18.9% in assay [6]. For the same compound, the growth was 8.61% (active) in [7], -0.15% (active) in [8], 2.98% (active) in [9] and -19% (active) in assay [10].

Turning to `COc1ccc(OC)c(N(CCN2C(=O)c3ccccc3C2=O)C(=O)CCl)c1`, the growth in [1] is 32.9%; in [2] it was 65.6%; in assay [3], 65.9%; in assay [4], -49.5% (active); in assay [5], 91.3%; in assay [6], -73.4% (active). The growth in [7] was 14.6%; in [8], 52.6%; in assay [9], 49.2%; in assay [10], 95.4%.

Turning to `CC1=C(CC(=O)c2cccc([N+](=O)[O-])c2)C(=O)c2ccccc2C1=O`, the growth in [1] is -7.18% (active); in assay [2] it was 9.43% (active); in assay [3] it was 37.5%; in [4], -89.2% (active); in [5], 30.5%; in assay [6] it was -61.1% (active). Further, the growth was -94% (active) in assay [7], -20.6% (active) in [8], 30.9% in assay [9] and -10.2% (active) in assay [10].

Regarding `CN(O)c1nc(N(C)O)nc(N2CCOCC2)n1`, the growth was 36.8% in assay [1]; 33.8% in assay [2]; 68.9% in [3]; 1.09% (active) in assay [4]; 8.47% (active) in assay [5]; 20.1% in assay [6]. The growth in assay [7] is 5.41% (active); in [8], 75.9%; in assay [9], 21.6%; in [10], 40.9%.

For `O=NN(C(=O)NC1CCC(C(=O)O)CC1)C1CCC(C(=O)O)CC1` (stereo not given), the growth was 81.8% in [1]; 99.7% in [2]; 97.4% in assay [3]; 95.8% in assay [4]; 114% in assay [5]; 107% in assay [6]. Besides, the growth in assay [7] was 113%; in assay [8], 107%; in assay [9], 108%; in assay [10] it was 103%.

Consider `COc1ccc(N)c(-c2cc3c(c4c2[nH]c2ccc(OC)cc24)CCCC3)c1`, for which the growth in assay [1] is 68.5%; in assay [2] it was 87.4%; in [3], 95.5%; in assay [4] it was 93.3%; in [5], 77.3%; in assay [6], 71.1%. The growth in assay [7] is 86.1%; in assay [8], 85.9%; in assay [9], 85.7%; in assay [10], 62.7%.

`COc1ccc(/C=C2\NC(=O)NC2=O)cc1O`: the growth in assay [1] was 101%; in [2], 98.5%; in assay [3], 108%; in [4] it was 98.8%; in assay [5] it was 103%; in [6], 107%. The growth in assay [7] is 116%; in assay [8] it was 109%; in [9] it was 102%; in assay [10], 100%.

Consider `O=c1oc2ccc(I)cc2c(=O)n1-c1ccc(Cl)cc1F`, for which the growth in [1] was -24.8% (active); in [2], 8.33% (active); in assay [3] it was 21.5%; in assay [4], 15.8%; in assay [5] it was -1.52% (active); in assay [6], 18.7%. The growth is 8.51% (active) in assay [7], 5.48% (active) in assay [8], 8.36% (active) in assay [9] and -12% (active) in assay [10].

As for `O=C(CCc1nnc2sc(-c3ccc(Cl)cc3Cl)nn12)c1nc2ncccc2[nH]1`, the growth in assay [1] is -2.08% (active); in assay [2], 0.0907% (active); in [3], -49.3% (active); in assay [4], -37.7% (active); in [5], 36.1%; in [6], -14.8% (active). Besides, the growth was -68.7% (active) in assay [7], 0.818% (active) in [8], -3.89% (active) in assay [9] and -26.3% (active) in [10].

For the compound `COc1ccc(S(=O)(=O)N(Cc2ccc3c(n2)C=CC(C)(C)O3)C2CCC2)cc1OC`, the growth in assay [1] was -47.2% (active); in [2], 2.69% (active); in [3] it was 27.2%; in [4], -13.8% (active); in assay [5], -3.43% (active); in assay [6], -23.9% (active). In addition, the growth is -26.6% (active) in assay [7], 12.8% in assay [8], 6.95% (active) in assay [9] and 0.329% (active) in [10].

Turning to `COc1ccc(-c2cc(=O)c3c(OC)c4ccoc4c(/C=C/C=O)c3o2)cc1`, the growth in assay [1] is 0.179% (active); in assay [2] it was 28.5%; in assay [3] it was 77.1%; in [4] it was 37.2%; in assay [5], 84%; in assay [6], 72.7%. Further, the growth is 18.3% in assay [7], 39.2% in assay [8], 33.5% in [9] and 1.64% (active) in [10].

Regarding `COc1ccc(/C=C2\CCC/C(=C\c3ccc(OC)c(OC)c3)C2=O)cc1OC`, the growth is -4.53% (active) in [1]; 2.04% (active) in assay [2]; 41% in [3]; -0.91% (active) in assay [4]; 29.7% in [5]; 4.96% (active) in assay [6]. The growth is 13.8% in assay [7], 41.2% in [8], 11% in [9] and 19.3% in [10].

As to `CCN(CC)CCCNc1ccnc2cc3ccccc3cc12`, the growth in assay [1] was 74.2%; in [2], 60.1%; in assay [3] it was 84.7%; in assay [4], 77.4%; in assay [5] it was 72.4%; in assay [6], 81.2%. For the same compound, the growth in assay [7] was 74.5%; in [8], 68.4%; in assay [9] it was 71.1%; in assay [10], 66%.
